The text below walks through data of PMC8384837, “Expanding the binding specificity for RNA recognition by a PUF domain”.

The target of the first test is PUM1 PUF domain R8-KWN (Homo sapiens, UniProt Q14671 828-1176, N1122K;Y1123W;Q1126N). The test can be described thus: yeast three-hybrid, YBZ-1, SC-Leu-His + 0.5 mM 3-AT, 4 days. The note with it: tags: N-Gal4 AD-HA kept; label: inside an RPR1-promoter hybrid RNA with tandem MS2 sites; ssRNA. In short, it runs like this: (§1)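 Pumilio-1 PUF domain libraries, randomized (NNK) at the three base-contacting residues of each repeat, were co-expressed with matching RNA elements from a centromeric plasmid in strain YBZ-1 (LexA–MS2 coat fusion, HIS3 reporter). Transformants were plated on SC-Leu (input) and SC-Leu-His + 0.5 mM 3-AT (selection) for four days, and repeat regions were PCR-amplified and Illumina-sequenced. The interaction score is the log2 change in variant frequency from input to selection, with pseudocount 1 where absent.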
Turning to “GGCUAGAACUAGUGGAUCCCCCGGCGCCCGGCGGCUCGAGCCCGGGUAAGUGUAAAUAGUCUGCAUGCCGCCGGGCGCCAUGCCUGCAGGUCGACUCUAGAAAACAUG”, the binding signal is 2.44 log2 enrichment (interaction score). With “GGCUAGAACUAGUGGAUCCCCCGGCGCCCGGCGGCUCGAGCCCGGGUAAGCGUAAAUAGUCUGCAUGCCGCCGGGCGCCAUGCCUGCAGGUCGACUCUAGAAAACAUG”, the binding signal was 2.89 log2 enrichment (interaction score). Turning to “GGCUAGAACUAGUGGAUCCCCCGGCGCCCGGCGGCUCGAGCCCGGGUAAGGGUAAAUAGUCUGCAUGCCGCCGGGCGCCAUGCCUGCAGGUCGACUCUAGAAAACAUG”, the binding signal was 2.68 log2 enrichment (interaction score).

The target in the next test is PUM1 PUF domain R5-RYC (Homo sapiens, UniProt Q14671 828-1176, C1007R;R1008Y;Q1011C). Described as above. The note with it: tags: N-Gal4 AD-HA kept; label: inside an RPR1-promoter hybrid RNA with tandem MS2 sites; ssRNA. The essentials:
as §1
With “GGCUAGAACUAGUGGAUCCCCCGGCGCCCGGCGGCUCGAGCCCGGGUAAGUGUAAAUAGUCUGCAUGCCGCCGGGCGCCAUGCCUGCAGGUCGACUCUAGAAAACAUG”, the binding signal was 3.48 log2 enrichment (interaction score). As for “GGCUAGAACUAGUGGAUCCCCCGGCGCCCGGCGGCUCGAGCCCGGGUAAGUGUUAAUAGUCUGCAUGCCGCCGGGCGCCAUGCCUGCAGGUCGACUCUAGAAAACAUG”, the binding signal was 4.89 log2 enrichment (interaction score). Same read-out and setting: the value for “GGCUAGAACUAGUGGAUCCCCCGGCGCCCGGCGGCUCGAGCCCGGGUAAGUGUCAAUAGUCUGCAUGCCGCCGGGCGCCAUGCCUGCAGGUCGACUCUAGAAAACAUG” was 4.73 log2 enrichment (interaction score).
